# Laboratory results as given in ChEMBL document CHEMBL3988442, “University of Dundee, Small-Polar-MMV Screening Library” (2021).
# The whole screen tested about 69,000 compounds, of which about 1,000 (1.4%) showed an effect of 50% or more. The list comes from a sample in which strong results are over-represented; it also holds similar structures and randomly drawn compounds.
# System: Leishmania donovani
# Experiment: Leishmania intramacrophage assay
# Format: functional, organism-based
# Set-up: scale not given: in the data most compounds retested in dose-response had high values
structure (smiles),measurement,setting,value
CO[C@H]1CCN(Cc2ccoc2)C[C@@H]1Cc1ccccc1.O=C(O)C(F)(F)F,Percent Effect,"30.3 µM, […]",25.61%
COc1c(C)cnc(CSc2nnc(NC3CC3)s2)c1C,Percent Effect,"30.3 µM, […]",13.54%
O=C(NCC(=O)N1CCCC(c2ccccc2)CC1)c1ccoc1 (stereo unspecified),Percent Effect,30 µM,24.45%
O=C([C@H]1CCCO1)N1CCc2ncc(CN3CCOCC3)n2CC1,Percent Effect,"30.3 µM, […]",32.4%
Cc1cnn(CC(C)NCc2ccc(OCC(N)=O)cc2)c1 (stereo unspecified),Percent Effect,30 µM,8.68%
Cc1c(CN2CC[C@@H](N3CCC(O)CC3)[C@H](O)C2)[nH]c2ccc(Cl)cc12,Percent Effect,"30.3 µM, […]",82.7%
Cc1ccc2[nH]c(CN3CC[C@@H](N4CCN(C)CC4)[C@H](O)C3)c(C)c2c1,Percent Effect,"30.3 µM, […]",23.41%
Cc1c(CN2CC[C@@H](N3CCC(O)CC3)[C@H](O)C2)[nH]c2ccc(F)cc12,Percent Effect,"30.3 µM, […]",26.65%
O=C(c1ccc(S(=O)(=O)NCc2ccon2)cc1)N1CCOCC1,Percent Effect,"30.3 µM, […]",0.2735%
CCOc1ccc(-c2c(-c3ccccc3)ncn2C2CCNC2)cn1 (stereo unspecified),Percent Effect,"30.3 µM, […]",76.3%
Oc1ccc(-c2c(-c3ccccc3)ncn2C2CCNC2)cc1 (stereo unspecified),Percent Effect,"30.3 µM, […]",-26.99%
Cc1nc[nH]c1-c1c(-c2ccccc2)ncn1C1CCNC1 (stereo unspecified),Percent Effect,"30.3 µM, […]",-1.128%
CCc1nc(CN2CCCN(c3ncnc4ccccc34)CC2)no1,Percent Effect,"30 µM, 30.03 µM",55.68%
Cc1nc(C)n(CC2CCCN(c3ncnc4c3CCC4)C2)n1 (stereo unspecified),Percent Effect,"30 µM, 30.03 µM",28.07%
Cc1nc(C)n(CC2CCCN(c3ncnc4[nH]ccc34)C2)n1 (stereo unspecified),Percent Effect,"30 µM, 30.03 µM",52.77%
Cc1nc(CN2CCN(c3ncnc4ccccc34)CC2)no1,Percent Effect,"30.3 µM, […]",19.7%
CCc1nc(CN2CCCN(c3ncnc4ccsc34)CC2)no1,Percent Effect,"30.3 µM, […]",27.83%
Cc1nc(C)n(CC2CCCN(c3ncnc4sccc34)C2)n1 (stereo unspecified),Percent Effect,"30 µM, 30.03 µM",-10.34%
Cc1nc(C)n(CC2CN(c3ncnc4[nH]ccc34)CCO2)n1 (stereo unspecified),Percent Effect,"30 µM, 30.03 µM",-5.028%
Cc1nc(C)n(CC2CCCN(c3ncnc4ccccc34)C2)n1 (stereo unspecified),Percent Effect,30 µM,54.57%
Cc1nc(C)n(CC2CCCN(c3ncnc4ccsc34)C2)n1 (stereo unspecified),Percent Effect,"30 µM, 30.03 µM",35.24%
COCC1CN(C(=O)COc2ccccc2C)Cc2ncn(C)c21.O=C(O)C(F)(F)F (stereo unspecified),Percent Effect,"30.3 µM, […]",12.02%
Cc1ccc(CN2CCn3c(COc4cccnc4)cnc3C2C)o1.O=C(O)C(F)(F)F.O=C(O)C(F)(F)F (stereo unspecified),Percent Effect,"30.3 µM, […]",-4.64%
CCCn1cc(C(=O)N[C@H]2CC[C@H](n3cnnc3)CC2)c(C)n1,Percent Effect,"30.3 µM, […]",11.19%
O=C(O)C(F)(F)F.O=S(=O)(c1cccs1)N1CC[C@H]2[C@H]1CCN2c1ncccn1,Percent Effect,"30.3 µM, […]",-1.813%
Cc1csc(CN2C[C@@H]3CN(CC4CCOCC4)CCO[C@@H]3C2)n1,Percent Effect,"30.3 µM, […]",53.9%
Cc1ccc(CN2C[C@@H]3CN(CC4CCOCC4)CCO[C@@H]3C2)s1.O=C(O)C(F)(F)F.O=C(O)C(F)(F)F,Percent Effect,"30.3 µM, […]",24.65%
Cc1csc(CN2C[C@@H]3CN(S(C)(=O)=O)CCO[C@@H]3C2)n1,Percent Effect,"30.3 µM, […]",20.2%
Cc1nc(C(=O)N2CCCC2c2cncc(CN3CCCC3)n2)co1 (stereo unspecified),Percent Effect,"30.3 µM, […]",16.43%
COc1ccc(CC(=O)N2CCCC(n3nc(C)cc3C)C2)cc1F (stereo unspecified),Percent Effect,30 µM,18.37%
Cc1[nH]/c(=N\C(=O)c2csc(NC3CC3)n2)sc1C,Percent Effect,"30 µM, 30.03 µM",70.25%
CC(C)CNc1nc(C(=O)/N=c2\[nH]nc(C(C)(C)C)s2)cs1,Percent Effect,"30 µM, 30.03 µM",-9.293%
CCN(CC)C(=O)CCCNC(=O)c1csc(NC2CC2)n1,Percent Effect,"30.3 µM, […]",-2.373%
CC(C)(C)[S+]([O-])CCNC(=O)c1csc(NC2CC2)n1 (stereo unspecified),Percent Effect,"30.3 µM, […]",-31.46%
Cc1[nH]/c(=N\C(=O)c2csc(NCC(C)C)n2)sc1C,Percent Effect,"30 µM, 30.03 µM",87.72%
Cc1[nH]/c(=N\C(=O)c2csc(NC3CCCC3)n2)sc1C,Percent Effect,"30.3 µM, […]",100.1%
Cc1cs/c(=N/C(=O)c2csc(NCC(C)C)n2)[nH]1,Percent Effect,"30.3 µM, […]",8.971%
CN1CCN(C(=O)CCc2cc(Br)cs2)CC1,Percent Effect,"30.3 µM, […]",1.944%
O=C(Cc1ccsc1)N1CCN(CC2CC2)c2ncccc2C1.O=C(O)C(F)(F)F,Percent Effect,"30.3 µM, […]",13.41%
CC(C)c1cc(C(F)(F)F)n2nc(C3CCN(S(C)(=O)=O)C3)cc2n1 (stereo unspecified),Percent Effect,"30.3 µM, […]",14.63%
COc1ccc2[nH]cc(C(=O)N3C[C@@H](O)[C@H](N4CCOCC4)C3)c2c1,Percent Effect,"30.3 µM, […]",10.77%
COc1ccccc1OCc1cc(C(=O)N2CCOCC2CO)n[nH]1 (stereo unspecified),Percent Effect,"30.3 µM, […]",28.86%
CCc1ccc(CN(Cc2ccccc2)CC(C)CO)nc1 (stereo unspecified),Percent Effect,"30.3 µM, […]",7.862%
CC(C)OCCN1CCN(C(C)c2nc(C3CC3)no2)CC1 (stereo unspecified),Percent Effect,30 µM,6.668%
CC(c1nc(C2CC2)no1)N1CCN(CCS(C)(=O)=O)CC1 (stereo unspecified),Percent Effect,"30.3 µM, […]",50.3%
COCCN1CCN(C(C)c2nc(C3CC3)no2)CC1 (stereo unspecified),Percent Effect,30 µM,-7.952%
Clc1snnc1CN1CCN(c2nccs2)CC1,Percent Effect,"30.3 µM, […]",-11.24%
COc1ccccc1CC(C)CC(=O)N(C)Cc1cc(C)on1 (stereo unspecified),Percent Effect,"30.3 µM, […]",6.655%
COc1ccccc1CC(C)CC(=O)NS(=O)(=O)C(C)C (stereo unspecified),Percent Effect,"30.3 µM, […]",63.27%
COc1ccccc1CC(=O)NS(C)(=O)=O,Percent Effect,"30 µM, 30.03 µM",11.96%
CCC(CC(=O)NS(=O)(=O)C(C)C)c1ccccc1 (stereo unspecified),Percent Effect,"30.3 µM, […]",-1.743%
COc1ccccc1CC(C)CC(=O)O (stereo unspecified),Percent Effect,"30.3 µM, […]",41.22%
COc1ccccc1CC(C)CC(=O)NC(C)C (stereo unspecified),Percent Effect,"30.3 µM, […]",59.88%
Cc1cc(NC(=O)NCC(c2ccccc2)N2CCOCC2)n(C)n1 (stereo unspecified),Percent Effect,30 µM,18.5%
C1CC(CN2CCO[C@H]3[C@H](OCC4CC4)CC[C@@H]32)CCO1.O=C(O)C(F)(F)F,Percent Effect,"30 µM, 30.03 µM",5.211%
Cc1ccc(NC(=O)CC2Cn3ncnc3NC2=O)cc1C (stereo unspecified),Percent Effect,"30.3 µM, […]",22.77%
CN1CCOCC12CCN(c1ccc(C#N)cc1)CC2.O=C(O)C(F)(F)F,Percent Effect,"30.3 µM, […]",14.66%
COc1ccc(C2CCCN2C(=O)c2csc(NC(C)=O)n2)cc1 (stereo unspecified),Percent Effect,"30 µM, 30.03 µM",22.16%
Cc1cc(C(=O)NCCc2nc3c(s2)CCCC3)n(C)n1,Percent Effect,"30.3 µM, […]",29.87%
O=C1CCc2cc(-c3csc(CCN4CCOC4=O)n3)c(F)cc2N1,Percent Effect,"30.3 µM, […]",-11.05%
CC(C)c1nc(C2CCCN(C(=O)c3ccc4c(c3)COC4)C2)no1 (stereo unspecified),Percent Effect,30 µM,33.04%
CC(C)C(=O)N1CCC12CCCN(C(=O)c1ccccc1)C2 (stereo unspecified),Percent Effect,"30.3 µM, […]",9.102%
Cc1occc1CNC(=O)C1(C)CCCN1C(=O)c1ccccc1 (stereo unspecified),Percent Effect,"30.3 µM, […]",-78.28%
Cc1occc1CNC(=O)C1(C)CCCN(C(=O)c2ccccc2)C1 (stereo unspecified),Percent Effect,"30.3 µM, […]",52.94%
Cc1cc(CNS(=O)(=O)CCCC#N)ccc1N(C)C,Percent Effect,"30.3 µM, […]",31.94%
CCOc1ncnc2c1CCN(Cc1csc(C)n1)CC2.O=C(O)C(F)(F)F,Percent Effect,"30.3 µM, […]",25.55%
CCOc1cc2c(cc1CNC(Cc1cccs1)c1nccs1)OCO2.Cl (stereo unspecified),Percent Effect,"30.3 µM, […]",32.16%
Cc1[nH]c(-c2ccccc2)nc1C(=O)N1CCC(O)(CO)CC1,Percent Effect,"30.3 µM, […]",20.13%
Cc1[nH]c(-c2ccccc2)nc1C(=O)N1CCC2(CCCO2)CC1,Percent Effect,"30.3 µM, […]",62.09%
Cc1nccc(-c2ccccc2)c1C(=O)N1CCC2(CCCO2)CC1,Percent Effect,"30.3 µM, […]",-0.7591%
CS(=O)(=O)Cc1cccc(C(=O)N2CCCC(n3cccn3)C2)c1 (stereo unspecified),Percent Effect,"30 µM, 30.03 µM",-5.751%
CCc1ccc(C(=O)N2CCC(c3nncn3CC)CC2)o1,Percent Effect,"30.3 µM, […]",-10.9%
COc1cc(CNC(=O)c2csc(Br)c2)ccn1,Percent Effect,"30.3 µM, […]",18.58%
Cc1cc(CN(CC(N)=O)CC(C)C)on1,Percent Effect,"30.3 µM, […]",34.94%
Cc1ccc(-c2cc(CN(CC(N)=O)CC(C)C)on2)cc1,Percent Effect,"30.3 µM, […]",57.13%
Cc1cc(CN(CC(N)=O)CC(C)C)no1,Percent Effect,"30.3 µM, […]",34.93%
CN(C)C(=O)CO[C@H]1CN(Cc2ccc3c(c2)OCO3)[C@@H]2COC[C@H]12.O=C(O)C(F)(F)F,Percent Effect,"30.3 µM, […]",10.2%
O=C(O)Cc1cccc(-n2ccnc2-c2ccc(Cl)s2)c1,Percent Effect,"30.3 µM, […]",-13.71%
CC(NC(=O)NCCCO)c1ccc2c(c1)NC(=O)CO2 (stereo unspecified),Percent Effect,30 µM,9.165%
CC(NC(=O)C1CCCC1)c1nncn1C(C)C (stereo unspecified),Percent Effect,"30.3 µM, […]",53.36%
CC(NC(=O)C1CCN(C(C)C)CC1)c1nncn1C1CCCC1 (stereo unspecified),Percent Effect,"30.3 µM, […]",38.57%
CC(NC(=O)C1CCN(C(=O)C2CC2)CC1)c1nncn1C(C)C (stereo unspecified),Percent Effect,"30.3 µM, […]",27.99%
Cc1ccc(CN2CCOC3(CCCN(c4cccc(F)c4)C3)C2)o1.O=C(O)C(F)(F)F.O=C(O)C(F)(F)F (stereo unspecified),Percent Effect,"30.3 µM, […]",23.02%
O=C(NCCCOC1CCCCC1)C1NCCc2[nH]cnc21 (stereo unspecified),Percent Effect,"30.3 µM, […]",6.477%
COC(=O)NCC(=O)N1CCC(c2cc3ccccc3[nH]2)CC1,Percent Effect,"30.3 µM, […]",11.64%
N#CCCCS(=O)(=O)NC1(c2cccc(Cl)c2)CC1,Percent Effect,"30.3 µM, […]",17.77%
CCS(=O)(=O)N1CCc2ccc(NC(=O)Nc3ccccc3)cc21,Percent Effect,"30.3 µM, […]",14.09%
CCS(=O)(=O)N1CCc2ccc(NC(=O)Nc3cccc(SC)c3)cc21,Percent Effect,"30 µM, 30.03 µM",59.71%
CCS(=O)(=O)N1CCc2ccc(NC(=O)Nc3cccc(F)c3)cc21,Percent Effect,"30.3 µM, […]",17.8%
CC(=O)N(Cc1ncc(C(C)C)o1)C1CCN(Cc2cc(C)no2)C1 (stereo unspecified),Percent Effect,30 µM,25.52%
O=C1CN(C(=O)C2CN(c3ccccc3)CCO2)CCN1 (stereo unspecified),Percent Effect,"30.3 µM, […]",40.28%
CC(C)n1c(=O)c2ccccc2n(CCN(C)C)c1=O.Cl,Percent Effect,"30.3 µM, […]",50.24%
CN(C)CCn1c(=O)n(C)c(=O)c2ccccc21.Cl,Percent Effect,"30.3 µM, […]",-33.87%
CC(C)n1c(=O)c2ccccc2n(CCCN(C)C)c1=O.Cl,Percent Effect,"30.3 µM, […]",-9.627%
CC(C)n1c(=O)c2ccccc2n(CCN2CCCCC2)c1=O,Percent Effect,"30.3 µM, […]",52.87%
O=C(NCCCN1CCCCC1)c1n[nH]c(=O)c2ccccc12,Percent Effect,"30.3 µM, […]",20.29%
O=C(NCCN1CCCCCC1)c1n[nH]c(=O)c2ccccc12,Percent Effect,"30.3 µM, […]",-32.33%
CCOCCn1nnc(C2(NC(=O)c3ccccc3)CCCC2)n1,Percent Effect,"30 µM, 30.03 µM",1.124%
Cc1ccc(OC2(C(=O)N(C)Cc3ccoc3)CCNCC2)cc1,Percent Effect,"30.3 µM, […]",83.11%
CN(Cc1ccoc1)C(=O)C1(Oc2ccc(Cl)cc2)CCNCC1,Percent Effect,"30.3 µM, […]",-16.66%
CN(Cc1ccncn1)C(=O)C1(Oc2ccc(Cl)cc2)CCNCC1,Percent Effect,"30.3 µM, […]",12.34%
